Bioassay records as filed in PubChem BioAssay.
Only a selection was taken, and hits are over-represented in it overall.
GALK inhibitor – qHTS Assay for Inhibitors of Human Galactokinase (GALK). P51570. Purified GALK, Kinase-Glo residual ATP luminescence. Potency, µM (series often up to 57.5 µM), for inactives: at the highest dose activity change, negative = inhibition, most hits filed as inhibitors. hit rate 0.007% among 270,000. AID 1868, 2009; further: potency means the concentration at half of the fitted maximal effect
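Kinase-Glo Plus luminescence measured ATP left after a 1 h room-temperature reaction. The reaction used 5 nM GALK, 100 uM galactose and 35 uM ATP at pH 8.0 (20 mM HEPES, 5 mM MgCl2, 60 mM NaCl, 1 mM DTT, 0.01% BSA).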
CtBP-E1A blk – qHTS Assay for Inhibitors of the CtBP/E1A Interaction. AlphaScreen GST-E1A/His-CtBP binding, 1536-well; hits give low values. AID 651724, 2012. hit rate 0.49% among 340,000. activity change, % (concentration not given with the values). CtBP / adenovirus E1A interaction (AlphaScreen); in the data active means activity change below about -65%; inconclusive means mostly about -30% to -63%
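GST-E1A and His-tagged CtBP (125 nM each as 5X stock) were preincubated with pin-transferred compound for 2 h at 37 °C in the dark, then glutathione donor and nickel acceptor beads were added for 1 h before AlphaScreen reading.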
JMJD2E inh – qHTS Assay for Inhibitors of Human Jumonji Domain Containing 2E (JMJD2E). Lysine-specific demethylase 4E (Homo sapiens), B2RXH2. JMJD2E catalytic domain, FDH-coupled NADH fluorescence (FDH is formaldehyde dehydrogenase). Potency, µM (series often up to 57.1 µM), without a hit: at the highest dose activity change, negative = inhibition, most hits filed as inhibitors. hit rate 1.6% among 230,000; active means well fitted inhibition curve with a large enough effect, not every such curve was filed as active; inconclusive means small, poorly fitted or top-dose-only effect, or another doubt; inactive means no such curve, though single readings can be large or run the other way;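 further: potency means the concentration at half of the fitted maximal effect; 0% = wells with enzyme and -100% = buffer wells without enzyme; nearly all actives have a fitted effect of over 50% in size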
Target sequence (B2RXH2 1-337 limits assumed): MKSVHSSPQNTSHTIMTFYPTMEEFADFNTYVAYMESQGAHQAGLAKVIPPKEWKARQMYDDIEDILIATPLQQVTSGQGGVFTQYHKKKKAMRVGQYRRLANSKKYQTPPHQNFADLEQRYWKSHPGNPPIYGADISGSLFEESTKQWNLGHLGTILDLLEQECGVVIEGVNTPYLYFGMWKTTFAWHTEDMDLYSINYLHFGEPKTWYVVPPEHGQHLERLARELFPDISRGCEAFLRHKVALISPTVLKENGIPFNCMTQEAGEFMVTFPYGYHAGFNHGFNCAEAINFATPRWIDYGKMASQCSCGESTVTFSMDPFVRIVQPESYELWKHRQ
Eya2 phos inh – qHTS Assay for Inhibitors of the Phosphatase Activity of Eya2; Protein phosphatase EYA2 (Homo sapiens), O00167; recombinant Eya2, OMFP fluorescence dephosphorylation (OMFP is methylfluorescein phosphate); Potency, µM (doses to about 76.9 µM), without a hit: at the top dose activity, negative = inhibition, most hits filed as inhibitors; hit rate 0.006% among 330,000; further: potency means the concentration at half of the fitted maximal effect
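Eya2 (0.2 uM) preincubated 10 min at ambient with compound, then OMFP substrate added at 50 uM; 10 min reaction in 50 mM HEPES pH 7.5, 50 mM NaCl, 5 uM MgCl2, 0.05% BSA, 1 mM DTT. Fluorescence read at Ex 485/Em 525 nm.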
Six1-Eya2 inh – qHTS Assay for Inhibitors of the Six1/Eya2 Interaction. Homeobox protein SIX1 (Homo sapiens) + Protein phosphatase EYA2 (Homo sapiens), …. AlphaScreen GST-Six1/His-Eya2 binding, biochemical; hits give low values. activity change, % (test concentration not listed). hit rate 0.56% among 360,000; in the data active means activity change below about -65%; inconclusive means mostly about -30% to -63%
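Six1/Eya2 binding was read as AlphaScreen signal after compounds were pinned into GST-Six1 plus His-tagged Eya2 (5X stock 250/500 nM) in pH 8.0 Tris/NaCl/TCEP buffer, beads added, then incubated 1 h, 37 C, dark.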
Anesthetic bind – qHTS Assay for Identification of Novel General Anesthetics. AID 485281, 2010. Ferritin light chain (Equus caballus), P02791. Potency, µM (series often up to 77.5 µM), inactives show top-dose activity change, negative = displacement, hits mostly inhibitors. hit rate 0.074% among 350,000. apoferritin/1-aminoanthracene competitive binding, fluorescence; further: potency means the concentration at half of the fitted maximal effect; nearly all actives have a fitted effect of over 20% in size
Target sequence (P02791 2-175 limits assumed): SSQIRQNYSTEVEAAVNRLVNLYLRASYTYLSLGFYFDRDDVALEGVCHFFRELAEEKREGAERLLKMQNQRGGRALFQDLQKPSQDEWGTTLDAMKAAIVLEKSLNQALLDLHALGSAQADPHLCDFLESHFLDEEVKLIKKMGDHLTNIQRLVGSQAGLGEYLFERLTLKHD
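Read-out: endpoint 1-AMA fluorescence, excitation 380 nm and emission 535 nm, after compounds sit 10 min at room temperature with 10 uM horse-spleen apoferritin in 50% saturated 1-AMA/PBS. Values come from four-parameter Hill fits.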
* hit, by the source's call; [ ] = another dose, or the depositor's remark. Unless noted, the call rests on the fitted dose curve; in most records, active means well fitted curve in the direction sought with a large enough effect; inconclusive means small, poorly fitted or top-dose-only effect, or another doubt; inactive means no such curve, though single readings can be large; an effect the other way counts as inactive or inconclusive. Unless noted, on the % scale 0 is the no-effect control and ±100 the full control effect.

Screening Cc1ccc(C(=O)C(c2ccccc2)N2Cc3ccccc3C2=N)cc1 (stereo not given) returned GALK inhibitor -3%, CtBP-E1A blk -24, JMJD2E inh 6.3µM*, Eya2 phos inh 1%, Six1-Eya2 inh -28 and Anesthetic bind 38%.
`Cc1ccc(Nc2cc(C)nc(-n3nc(C)cc3C)n2)cc1` gave Anesthetic bind 47%.
For CCN1CCN(c2c(/C=C3\SC(=S)N(Cc4ccco4)C3=O)c(C)c(C#N)c(=O)n2C)CC1 the results were CtBP-E1A blk -4, JMJD2E inh 13µM*, Eya2 phos inh inconclusive, Six1-Eya2 inh -7 and Anesthetic bind -4%.
`O=C(CSc1nc2ccccc2n1CCc1ccccc1)c1ccc(O)c(O)c1` gave GALK inhibitor -2%, CtBP-E1A blk -7, JMJD2E inh 22µM*, Eya2 phos inh 5%, Six1-Eya2 inh inconclusive and Anesthetic bind inconclusive.
Screening O=[N+]([O-])/C(C=Nc1ccccc1O)=C\Nc1ccccc1O returned GALK inhibitor 0%, CtBP-E1A blk 0, JMJD2E inh 13µM*, Eya2 phos inh 0%, Six1-Eya2 inh -7 and Anesthetic bind -11%.
`CCN(C(C)=O)c1cnc(C=NNC(N)=S)c2ccccc12` gave CtBP-E1A blk inconclusive and Six1-Eya2 inh -90*.
For O=C(COc1nsnc1N1CCOCC1)N/N=C/c1ccccc1O the results were GALK inhibitor 2%, CtBP-E1A blk -6, JMJD2E inh inconclusive, Eya2 phos inh 0%, Six1-Eya2 inh -90* and Anesthetic bind 7%.
For COc1cccc(/C=N\NC(=O)C2C(=O)NCC2c2ccccc2)c1O (stereo not given) the results were GALK inhibitor 3%, CtBP-E1A blk -90*, JMJD2E inh 28µM*, Eya2 phos inh -2%, Six1-Eya2 inh -86* and Anesthetic bind -11%.
`COc1ccc(C(=O)c2ccccc2)c(O)c1O` gave JMJD2E inh 22µM* and Anesthetic bind -9%.
`CCN(CC)CCN(C(=O)c1ccco1)c1nc2c(C)c(C)ccc2s1` gave Anesthetic bind -2%.
NC1=NN=C(N2N=C(c3ccco3)CC2(O)C(F)(F)F)n2ncnc2C1 (stereo not given) was read as GALK inhibitor 0%, CtBP-E1A blk 21, JMJD2E inh inconclusive, Eya2 phos inh 4%, Six1-Eya2 inh -71* and Anesthetic bind -6%.
`Cc1c(C(=O)OCC[N+]2(C)CCCCC2)oc2ccccc12` gave GALK inhibitor -1%, CtBP-E1A blk -16, JMJD2E inh 25µM*, Eya2 phos inh 7%, Six1-Eya2 inh 8 and Anesthetic bind -6%.
`Cc1ccc(N=Nc2ccc(O)c3ncccc23)cc1C` gave GALK inhibitor -1%, CtBP-E1A blk -5, JMJD2E inh -1%, Eya2 phos inh 10%, Six1-Eya2 inh -18 and Anesthetic bind -6%.
For CC1=CC(=O)C2=C(C)CC[C@H]3[C@H](C)C(=O)O[C@@H]3C12 (stereo not given in full) the results were Anesthetic bind -9%.
For COc1cccc(NC(=O)CSc2nn3c(=O)c(C)nnc3s2)c1 the results were GALK inhibitor -2%, CtBP-E1A blk -99*, Eya2 phos inh -14%, Six1-Eya2 inh -77* and Anesthetic bind -2%.
Screening c1cc2c3c(cccc3c1)NC1(CCCCC1)N2 returned GALK inhibitor -2%, CtBP-E1A blk -5, JMJD2E inh 3.2µM*, Eya2 phos inh 3%, Six1-Eya2 inh -6 and Anesthetic bind inconclusive.
For Cc1ccc(NC(=O)CSc2n[nH]c(-c3ccccn3)n2)cc1 the results were GALK inhibitor -2%, CtBP-E1A blk -90*, Eya2 phos inh -4%, Six1-Eya2 inh -77* and Anesthetic bind -5%.
For Cc1c(Nc2cc(N3CCOCC3)c3nonc3c2[N+](=O)[O-])c(=O)n(-c2ccccc2)n1C the results were GALK inhibitor 0%, JMJD2E inh -3%, Eya2 phos inh 2% and Anesthetic bind -2%.
Screening O=[N+]([O-])c1ccc(/C=N/N=C/c2ccc([N+](=O)[O-])o2)o1 returned GALK inhibitor 0%, CtBP-E1A blk -25, JMJD2E inh 14µM*, Eya2 phos inh 23%, Six1-Eya2 inh -28 and Anesthetic bind -7%.
`O=C1c2c(O)cc(O)cc2O[C@H](c2ccc(O)c(O)c2)[C@H]1O` gave GALK inhibitor 1%, CtBP-E1A blk -1, JMJD2E inh 20µM*, Eya2 phos inh 0%, Six1-Eya2 inh 0 and Anesthetic bind -16%.
For Cc1[nH]c2ccccc2c1CN1CCC(Cc2ccccc2)CC1 the results were GALK inhibitor 2%, CtBP-E1A blk -3, JMJD2E inh 25µM*, Eya2 phos inh 2%, Six1-Eya2 inh -13 and Anesthetic bind -6%.
For O=C(Nc1nc2ccccc2n1CCN1CCOCC1)c1cn(-c2ccccc2)nc1-c1ccccc1 the results were GALK inhibitor 3%, CtBP-E1A blk -19, JMJD2E inh 25µM*, Eya2 phos inh -18%, Six1-Eya2 inh -18 and Anesthetic bind -8%.
O=S1(=O)N=C(N(CCO)/N=C/c2ccncc2)c2ccccc21 was read as GALK inhibitor 1%, CtBP-E1A blk -78*, JMJD2E inh -2%, Eya2 phos inh 0%, Six1-Eya2 inh -80* and Anesthetic bind -2%.
C/C(=N\NC(=O)c1ccc(Cl)c(Cl)c1)c1ccccn1 was read as CtBP-E1A blk inconclusive, Eya2 phos inh 5%, Six1-Eya2 inh inconclusive and Anesthetic bind 0%.
`O=c1c(O)c(-c2ccc(O)cc2O)oc2cc(O)cc(O)c12` gave JMJD2E inh 25µM*, Eya2 phos inh 21% and Anesthetic bind 8%.
Screening O=C1C(NS(=O)(=O)c2ccccc2)=C(N2CCN(c3ccc(F)cc3)CC2)C(=O)c2ccccc21 returned GALK inhibitor 0%, CtBP-E1A blk -88*, JMJD2E inh -5%, Eya2 phos inh -9%, Six1-Eya2 inh -77* and Anesthetic bind inconclusive.
`ONCc1ccccc1` gave Anesthetic bind -4%.
CCCC(=O)Nc1sc(C)c(C)c1C#N was read as GALK inhibitor -1%, CtBP-E1A blk 0, JMJD2E inh -11%, Eya2 phos inh -3%, Six1-Eya2 inh 0 and Anesthetic bind -5%.
Screening CC(=O)c1ccc(NC(=S)Nc2cccc3cnccc23)cc1 returned GALK inhibitor inconclusive, CtBP-E1A blk -29, JMJD2E inh 18µM*, Eya2 phos inh 7%, Six1-Eya2 inh -4 and Anesthetic bind -11%.
Screening Cc1oc2ncn(C)c(=O)c2c1C(=O)NCCCN1CCCCC1C (stereo not given) returned Anesthetic bind -2%.
